Results: PMC6919601, “Identification of Plasmodium dipeptidyl aminopeptidase allosteric inhibitors by high throughput screening” (PLoS ONE, 2019)
In all, about 110,000 compounds went through this assay and about 230 (0.21%) showed an effect of 50% or more. Many of the other results were omitted from the sample, so strong results are more common in it than they were.

Molecular target: DPAP1 (Plasmodium falciparum, UniProt Q8IIJ9)
Experiment: primary screen, percent inhibition; read by cleavage of a fluorogenic dipeptide substrate; higher = more effect of the substance
Design: species or system P. falciparum D10 trophozoite lysates; single well
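Note: 30 min substrate incubation versus DMSO and 10 µM JCP410 controls.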

DPAP1, sequence (Q8IIJ9 whole entry, looked up): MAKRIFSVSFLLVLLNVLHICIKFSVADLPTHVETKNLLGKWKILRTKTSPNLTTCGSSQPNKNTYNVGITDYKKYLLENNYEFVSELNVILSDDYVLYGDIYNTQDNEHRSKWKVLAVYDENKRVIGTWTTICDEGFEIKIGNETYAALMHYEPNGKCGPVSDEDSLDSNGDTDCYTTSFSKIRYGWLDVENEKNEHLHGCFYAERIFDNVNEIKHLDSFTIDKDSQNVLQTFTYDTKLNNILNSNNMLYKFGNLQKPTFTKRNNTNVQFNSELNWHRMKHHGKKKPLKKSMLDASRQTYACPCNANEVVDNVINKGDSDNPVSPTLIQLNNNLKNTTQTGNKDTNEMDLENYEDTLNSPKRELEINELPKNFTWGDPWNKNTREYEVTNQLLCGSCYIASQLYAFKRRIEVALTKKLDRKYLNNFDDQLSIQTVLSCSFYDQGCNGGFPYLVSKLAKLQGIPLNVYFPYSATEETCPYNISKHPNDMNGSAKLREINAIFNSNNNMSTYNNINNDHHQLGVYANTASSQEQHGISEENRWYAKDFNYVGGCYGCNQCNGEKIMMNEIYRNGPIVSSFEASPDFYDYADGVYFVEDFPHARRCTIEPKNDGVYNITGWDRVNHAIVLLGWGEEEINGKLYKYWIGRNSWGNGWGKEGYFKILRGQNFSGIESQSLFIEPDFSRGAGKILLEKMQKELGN

Compared with CCOc1ccc(-c2nn3c(-c4cc(OC)c(OC)c(OC)c4)nnc3s2)cc1, COc1cc(-c2nnc3sc(-c4ccc(C(C)(C)C)cc4)nn23)cc(OC)c1OC is lower in “% Inhibition @ 10 uM” value: 56.2% for the first, 2.89% for the second.

Going from COc1cc(-c2nnc3sc(-c4ccc(C)c(C)c4)nn23)cc(OC)c1OC to COc1cc(-c2nnc3sc(/C=C/c4ccco4)nn23)cc(OC)c1OC, the “% Inhibition @ 10 uM” value falls from 29.8% to 6.01%.

Going from COc1ccccc1-c1nnc2sc(/C=C/c3ccccc3)nn12 to COc1cc(-c2nnc3sc(/C=C/c4ccccc4)nn23)cc(OC)c1OC, the “% Inhibition @ 10 uM” value rises from 6.01% to 59.6%.

Compared with O=[N+]([O-])c1ccc(S(=O)(=O)n2cnc3ccccc32)cc1, COc1cc(NS(=O)(=O)c2ccc(N3C(=O)c4ccccc4C3=O)cc2)nc(OC)n1 is lower in “% Inhibition @ 10 uM” value: 2.81% for the first, -1.96% for the second.

First: CCOC(=O)N1CCN(c2ccc(/C=C(\C#N)c3nc4ccccc4s3)o2)CC1
Second: CCC(C(=O)Nc1nc2nc(C)cc(O)n2n1)c1ccccc1 (stereo not drawn)
The “% Inhibition @ 10 uM” value of the first is higher: 4.67% for the first, 0.401% for the second.

First: COc1ccccc1/C=C/c1nn2c(C)nnc2s1
Second: COc1ccccc1/C=C/c1nn2c(C3COc4ccccc4O3)nnc2s1 (stereo not drawn)
The “% Inhibition @ 10 uM” value of the first is lower: 2.29% for the first, 50.2% for the second.

Going from Cc1ccc(-c2nn3c(C4COc5ccccc5O4)nnc3s2)cc1C (stereo not drawn) to Clc1ccc(-c2nn3c(C4COc5ccccc5O4)nnc3s2)cc1 (stereo not drawn), the “% Inhibition @ 10 uM” value rises from 2.89% to 53.7%.

Going from c1ccc2c(c1)OCC(c1nnc3sc(-c4ccncc4)nn13)O2 (stereo not drawn) to COc1ccccc1-c1nn2c(C3COc4ccccc4O3)nnc2s1 (stereo not drawn), the “% Inhibition @ 10 uM” value rises from 2.68% to 7.5%.

Compared with COc1ccc(/C(O)=C/C=N/c2ccc3c(c2)OCO3)cc1, COc1ccc(C2=N/C(=C\c3cccs3)C(=O)O2)cc1 is higher in “% Inhibition @ 10 uM” value: -4.12% for the first, 11.6% for the second.

First: COc1ccccc1NC(=O)C1=C(C)N=C2CCCC(O)=C2C1c1ccc(OC)c(OC)c1 (stereo not drawn)
Second: COc1cc(C(=O)NCc2cn3cccc(C)c3n2)cc(OC)c1OC
The “% Inhibition @ 10 uM” value of the first is lower: 2.51% for the first, 3.3% for the second.

Going from CCOc1cc(CN2CCN(Cc3ccccc3)CC2)ccc1O to CCOc1cc(CN2CCN(C)CC2)ccc1O, the “% Inhibition @ 10 uM” value falls from 3.9% to 2.33%.

Compared with CCOc1cc(CN2CCSCC2)ccc1O, Oc1ncnc2sc3c(c12)CCN(Cc1ccccc1)C3 is lower in “% Inhibition @ 10 uM” value: 96.4% for the first, 6.74% for the second.

Going from NCCSc1nnc2c(n1)[nH]c1ccccc12 to CCCCSc1nnc2c(n1)[nH]c1ccccc12, the “% Inhibition @ 10 uM” value falls from 77.5% to 2.86%.

Going from CCCCCCSc1nnc2c(n1)[nH]c1ccccc12 to Cc1nnc(SCc2ccc(F)cc2)nc1O, the “% Inhibition @ 10 uM” value rises from -2.35% to 3.62%.

First: COc1ccc(-n2c3c(c(=O)[nH]c2=O)C(NC(=O)c2ccc(F)cc2)(C(F)(F)F)C(=O)N3)cc1 (stereo not drawn)
Second: COc1ccc(-n2c(=S)[nH]c3sc4c(c3c2=O)CCC4)cc1
The “% Inhibition @ 10 uM” value of the first is lower: 3.57% for the first, 84.1% for the second.

First: COc1ccc(/C=N/n2c(S)nnc2C(F)(F)F)cc1O
Second: COc1ccc(/C=C2\C(=N)N3N=C(S(C)(=O)=O)SC3=NC2=O)cc1
The “% Inhibition @ 10 uM” value of the first is higher: -3.04% for the first, -5.27% for the second.

First: COc1ccc(OC)c(C2CC(=O)N3CN(C4CCCCC4)CSC3=C2C#N)c1 (stereo not drawn)
Second: COc1ccc(Br)cc1C1CC(=O)N2CN(C3CCCCC3)CSC2=C1C#N (stereo not drawn)
The “% Inhibition @ 10 uM” value of the first is lower: 9.77% for the first, 60.2% for the second.

Compared with COc1cccc(C2CC(=O)N3CN(C4CCCCC4)CSC3=C2C#N)c1OC (stereo not drawn), COc1cc(C2CC(=O)N3CN(C4CCCCC4)CSC3=C2C#N)ccc1O (stereo not drawn) is lower in “% Inhibition @ 10 uM” value: 21.8% for the first, -1.28% for the second.

First: COc1cc(C2CC(=O)N3CN(C)CSC3=C2C#N)cc(OC)c1OC (stereo not drawn)
Second: COc1ccc(Br)cc1C1CC(=O)N2CN(C)CSC2=C1C#N (stereo not drawn)
The “% Inhibition @ 10 uM” value of the first is lower: 3.77% for the first, 58.8% for the second.

Compared with CCOc1ccc(C2CC(=O)N3CN(C4CCCCC4)CSC3=C2C#N)cc1 (stereo not drawn), CCc1ccc(C2CC(=O)N3CN(C4CCCCC4)CSC3=C2C#N)cc1 (stereo not drawn) is higher in “% Inhibition @ 10 uM” value: 46.6% for the first, 64.5% for the second.

First: N#CC1=C2SCN(C3CCCC3)CN2C(=O)CC1c1cccs1 (stereo not drawn)
Second: N#CC1=C2SCN(C3CCCC3)CN2C(=O)CC1c1ccc(Cl)cc1 (stereo not drawn)
The “% Inhibition @ 10 uM” value of the first is lower: 48.2% for the first, 55.3% for the second.

First: Cc1ccc(C2CC(=O)N3CN(C4CCCCC4)CSC3=C2C#N)cc1 (stereo not drawn)
Second: CN1CSC2=C(C#N)C(c3ccc(Br)cc3)CC(=O)N2C1 (stereo not drawn)
The “% Inhibition @ 10 uM” value of the first is lower: 25.9% for the first, 43.4% for the second.

Compared with Cc1ccc(COc2ncnc3[nH]cnc23)c(C)c1, Cc1ccnc(NC(=O)c2ccc(-c3ccccc3)s2)c1 is higher in “% Inhibition @ 10 uM” value: -3.09% for the first, 4.4% for the second.

Going from Cc1ccc(CNC(=O)C2CCCN(S(=O)(=O)c3cccc4nonc34)C2)cc1 (stereo not drawn) to Cc1ccc(S(=O)(=O)NC(CC(=O)O)c2cccs2)cc1 (stereo not drawn), the “% Inhibition @ 10 uM” value rises from -0.668% to 3.64%.

Compared with O=C(c1ccc(Oc2ccccc2)cc1)c1nc2c(n1O)CCCC2, COc1ccc(-n2c(=S)[nH]c3sc4c(c3c2=O)CCCCC4)cc1 is higher in “% Inhibition @ 10 uM” value: 1.74% for the first, 12.4% for the second.

First: CCS(=O)(=O)c1nc(S(=O)(=O)c2ccc(Cl)cc2)c(N2CCOCC2)s1
Second: COc1ccc(-n2c(SCC(=O)N3CCOCC3)nc3sc4c(c3c2=O)CCC4)cc1
The “% Inhibition @ 10 uM” value of the first is lower: -2.25% for the first, 9.91% for the second.

Going from O=C(Nc1nc(-c2ccc(Br)cc2)cs1)c1ccco1 to COc1ccccc1CC(=N)NOC(=O)c1ccccc1OC, the “% Inhibition @ 10 uM” value rises from -2.99% to 5.37%.

First: O=c1c2c3c(sc2[nH]c(=S)n1-c1ccccc1)CN(Cc1ccccc1)CC3
Second: O=c1[nH]c(=S)[nH]c2sc3c(c12)CCN(Cc1ccccc1)C3
The “% Inhibition @ 10 uM” value of the first is higher: 57.7% for the first, 1.4% for the second.

First: O=c1[nH]c2sc3c(c2c(=O)n1-c1ccc(Cl)c(Cl)c1)CCC3
Second: O=c1c2c3c(sc2[nH]c(=S)n1-c1ccc(Cl)cc1)CCC3
The “% Inhibition @ 10 uM” value of the first is lower: -2.48% for the first, 62.5% for the second.

Going from Cc1ccc(-n2c(=S)[nH]c3sc4c(c3c2=O)CCCCC4)cc1 to COc1ccc2ccccc2c1C1CC(=O)N2CN(C)CSC2=C1C#N (stereo not drawn), the “% Inhibition @ 10 uM” value rises from 11.5% to 36.5%.

Going from CC1(C)CC(=O)C2=C(C1)N(c1nc[nH]n1)C(N)=C(C#N)C2c1cccc(Cl)c1 (stereo not drawn) to CN1CSC2=C(C#N)C(c3ccccc3Cl)CC(=O)N2C1 (stereo not drawn), the “% Inhibition @ 10 uM” value rises from 5.48% to 56.6%.

Compared with CN1C2CCC1CC(N1CCN(Cc3ccccc3)CC1)C2 (stereo not drawn), CN1CSC2=C(C#N)C(c3ccccc3)CC(=O)N2C1 (stereo not drawn) is higher in “% Inhibition @ 10 uM” value: -1.5% for the first, 32.9% for the second.

First: CCn1c(C)cc(/C=C2/NC(=O)N(c3ccccc3)C2=O)c1C
Second: CSc1ccc(C2CC(=O)N3CN(C)CSC3=C2C#N)cc1 (stereo not drawn)
The “% Inhibition @ 10 uM” value of the first is lower: -2.19% for the first, 75% for the second.
